Values without a mark were called inactive. Records with an inconclusive call do not appear. Calls of active or inactive are those of the source. Unless noted, calls follow the shape of the dose curve; as a rule, active = well fitted curve in the direction sought with a large enough effect in the repeat runs; inconclusive = weak or mixed curves; inactive = no such curve, though single readings can be large; an effect the other way counts as inactive or inconclusive.

Assay [1] has as its target Thyrotropin-releasing hormone receptor (Homo sapiens) (UniProt P34981). Briefly: qHTS assay to identify small molecule agonists of the thyrotropin-releasing hormone receptor (TRHR) signaling pathway (AID 1346891; calls by dose curve;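 also: HEK293 cells expressing TRHR with calcium dye readout; series mostly up to about 58 µM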). The procedure, abridged:
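Overnight-plated (18 h, 37 °C, 5% CO2) TRHR-Hek293 cells; 2 h calcium dye at 37 °C; compound in DMSO; 3-min kinetic fluorescence read.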

Assay [2] in a line: Human pregnane X receptor (PXR) small molecule agonists, qHTS cell viability counter screen (AID 1346977). Also: nearly all actives have a fitted effect of over 50% in size. Also: potency is read from the fitted curve at half-maximal effect. The procedure, abridged: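 After a 5hr pre-incubation, PXR-Luc HepG2 cells received compounds plus positive control in DMSO and were kept 24hr at 37C. Cell viability was quantified by fluorescence from CellTiter-Fluor added for the final hour.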
Assay [3] can be described thus: Caspase-3/7 induction in HepG2 cells by small molecules, qHTS assay (AID 1346978). Also: nearly all actives have a fitted effect of over 15% in size. In outline: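 Wild-type HepG2 cells (2,000/well) were settled 5 h at 37 C, 5% CO2, then exposed to compounds in DMSO for 17 h. Caspase-3/7 activity was read by luminescence 30 min after adding Caspase-Glo 3/7 reagent at room temperature.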
A short description of assay [4]: Caspase-3/7 induction in CHO-K1 cells by small molecules, qHTS cell viability counter screen (AID 1346979). Also: nearly all actives have a fitted effect of over 35% in size. In outline:
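Multiplexed with Caspase-Glo 3/7 in CHO-K1 cells, this counter screen added CellTiter-Fluor after 16hr of compound exposure and recorded fluorescence 1hr later.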

A short description of assay [5]: Caspase-3/7 induction in CHO-K1 cells by small molecules, qHTS assay (AID 1346980). Also: nearly all actives have a fitted effect of over 15% in size. The procedure, abridged:
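Wild-type cells were seeded at 1,500 per well and settled 5 hr at 37 C, 5% CO2, then exposed to DMSO-dissolved compounds for 17 hr. Caspase-Glo 3/7 reagent was added, and luminescence was read after 30min at room temperature.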

The nature of assay [6]: Caspase-3/7 induction in HepG2 cells by small molecules, qHTS cell viability counter screen (AID 1346981). Also: nearly all actives have a fitted effect of over 30% in size. Also: potency is read from the fitted curve at half-maximal effect. As to activity change, negative = cytotoxicity: series mostly up to about 92 µM. In outline: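 In this quantitative HTS counter screen, compounds delivered in DMSO were left on unmodified HepG2 cells for 16 hr at 37 C. Viability was then determined fluorometrically with CellTiter-Fluor, in parallel with caspase-3/7 induction in the same wells.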

Assay [7] deals with Nuclear receptor subfamily 1 group I member 2 (Homo sapiens) (UniProt O75469). Nature of the assay: Human pregnane X receptor (PXR) small molecule agonists, qHTS assay (AID 1346982). Also: nearly all actives have a fitted effect of over 35% in size. Also: potency is read from the fitted curve at half-maximal effect. In outline:
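Reporter HepG2 cells expressing PXR-Luc are cultured in charcoal-stripped FBS (5%), treated with compounds for 24 hr at 37 C, and assayed by ONE-Glo luminescence after 30 min at room temperature.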

Assay [8] concerns the target Cytochrome P450 2D6 (Homo sapiens) (UniProt P10635). Nature of the assay: Cytochrome P450 Family 2 Subfamily D Member 6 (CYP2D6) small molecule antagonists: luciferase reporter qHTS assay (AID 1671196). Also: nearly all actives have a fitted effect of over 50% in size. Also: potency is read from the fitted curve at half-maximal effect. As to activity change, negative = inhibition: series mostly up to about 120 µM. In outline: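 Test chemicals meet CYP2D6 plus proluciferin substrate (10 min, RT); NADPH regenerating solution then drives turnover for 1 h. Detection reagent halts the reaction; luminescence measured after 20 min.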

Assay [9] addresses Cytochrome P450 2C19 (Homo sapiens) (UniProt P33261). Briefly: Cytochrome P450 Family 2 Subfamily C Member 19 (CYP2C19) small molecule antagonists: luciferase reporter qHTS assay (AID 1671197). Also: nearly all actives have a fitted effect of over 65% in size. Also: potency is read from the fitted curve at half-maximal effect. As to activity change, negative = inhibition: series mostly up to about 120 µM. The procedure, abridged: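 Luminescent readout of CYP2C19 activity: luciferin product detected 20 min after adding detection reagent. Before that, compound and enzyme-substrate mix preincubated 10 min at room temperature; NADPH-regenerating system started a 1 h, 37C reaction. Ketoconazole as positive control.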

Assay [10] deals with Cytochrome P450 1A2 (Homo sapiens) (UniProt P05177). Nature of the assay: Cytochrome P450 Family 1 Subfamily A Member 2 (CYP1A2) small molecule antagonists: luciferase reporter qHTS assay (AID 1671199). Also: nearly all actives have a fitted effect of over 50% in size. Also: potency is read from the fitted curve at half-maximal effect. As to activity change, negative = inhibition: series mostly up to about 120 µM. In outline: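 Steps: enzyme-substrate mix dispensed; test compounds and furafylline control pinned in; 10 min room temperature; NADPH regeneration solution added, 1 h; reaction stopped with luciferin detection reagent; luminescence read after 20 min.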

The target of assay [11] is Voltage-gated inwardly rectifying potassium channel KCNH2 (Homo sapiens) (UniProt Q12809). Nature of the assay: Human Ether-a-go-go-Related Gene (hERG) channel small molecule antagonists: fluorescence cell-based qHTS assay (AID 1671200). Also: nearly all actives have a fitted effect of over 50% in size. Also: potency is read from the fitted curve at half-maximal effect.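 As to activity change, negative = inhibition: hERG-expressing U2OS cells given a thallium stimulus after FluxOR II dye loading; series mostly up to about 77 µM.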 In outline:
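Cell line hERG-U2OS; dye FluxOR II, 1 h RT dark; Tl+ stimulus; ex 480/em 540 nm, read each second for 2 min.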

The target in assay [12] is Cytochrome P450 2C9 (Homo sapiens) (UniProt P11712). Briefly: Cytochrome P450 Family 2 Subfamily C Member 9 (CYP2C9) small molecule antagonists: luciferase reporter qHTS assay (AID 1671198). Also: nearly all actives have a fitted effect of over 50% in size. Also: potency is read from the fitted curve at half-maximal effect. As to activity change, negative = inhibition: series mostly up to about 120 µM. In outline:
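CYP2C9 activity was measured with a P450-Glo proluciferin substrate. Enzyme–substrate mix was held with compound for 10 min at room temperature, then NADPH regeneration solution was added for 1 h at 37C. Luciferin product was read as luminescence.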

For assay [13], the target named is Cytochrome P450 3A4 (Homo sapiens) (UniProt P08684). Briefly: Cytochrome P450 Family 3 Subfamily A Member 4 (CYP3A4) small molecule antagonists: luciferase reporter qHTS assay (AID 1671201). Also: nearly all actives have a fitted effect of over 50% in size. Also: potency is read from the fitted curve at half-maximal effect. As to activity change, negative = inhibition: series mostly up to about 120 µM. The procedure, abridged:
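Room-temperature assay throughout: 10 min compound–enzyme/substrate preincubation, 1 h reaction after NADPH regeneration solution, 20 min detection. Luciferin formed from proluciferin substrate is quantified by luminescence.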
% is scaled to controls: 0 for no effect and ±100 for the full control effect.

Chain of Cytochrome P450 3A4 (Homo sapiens) (P08684 whole entry, looked up): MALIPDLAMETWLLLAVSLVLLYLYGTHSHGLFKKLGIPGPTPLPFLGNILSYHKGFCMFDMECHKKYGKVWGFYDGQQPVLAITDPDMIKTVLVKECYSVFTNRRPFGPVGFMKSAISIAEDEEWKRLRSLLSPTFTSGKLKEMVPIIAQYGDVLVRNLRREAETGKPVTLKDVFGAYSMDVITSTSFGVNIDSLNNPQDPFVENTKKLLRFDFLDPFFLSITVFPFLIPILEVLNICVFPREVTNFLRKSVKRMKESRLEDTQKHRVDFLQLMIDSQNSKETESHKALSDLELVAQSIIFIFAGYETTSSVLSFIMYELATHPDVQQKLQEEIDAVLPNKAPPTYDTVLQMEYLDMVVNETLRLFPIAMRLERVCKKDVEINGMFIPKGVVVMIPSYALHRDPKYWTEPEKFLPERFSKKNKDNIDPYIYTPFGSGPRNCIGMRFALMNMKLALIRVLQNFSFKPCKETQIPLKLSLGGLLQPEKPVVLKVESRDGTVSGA
Chain of Nuclear receptor subfamily 1 group I member 2 (Homo sapiens) (O75469 whole entry, looked up): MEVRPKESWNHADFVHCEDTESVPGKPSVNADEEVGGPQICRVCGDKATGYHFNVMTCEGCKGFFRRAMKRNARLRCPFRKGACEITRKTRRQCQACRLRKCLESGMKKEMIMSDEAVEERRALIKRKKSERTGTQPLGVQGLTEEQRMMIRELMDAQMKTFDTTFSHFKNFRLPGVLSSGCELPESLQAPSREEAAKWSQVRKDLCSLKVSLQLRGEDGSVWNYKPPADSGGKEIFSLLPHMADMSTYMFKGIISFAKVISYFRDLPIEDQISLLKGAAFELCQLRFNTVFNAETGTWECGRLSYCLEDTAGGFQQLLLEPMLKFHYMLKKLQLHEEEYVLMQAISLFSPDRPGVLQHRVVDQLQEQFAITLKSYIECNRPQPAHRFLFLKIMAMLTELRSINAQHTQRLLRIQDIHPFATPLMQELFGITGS
Chain of Thyrotropin-releasing hormone receptor (Homo sapiens) (P34981 whole entry, looked up): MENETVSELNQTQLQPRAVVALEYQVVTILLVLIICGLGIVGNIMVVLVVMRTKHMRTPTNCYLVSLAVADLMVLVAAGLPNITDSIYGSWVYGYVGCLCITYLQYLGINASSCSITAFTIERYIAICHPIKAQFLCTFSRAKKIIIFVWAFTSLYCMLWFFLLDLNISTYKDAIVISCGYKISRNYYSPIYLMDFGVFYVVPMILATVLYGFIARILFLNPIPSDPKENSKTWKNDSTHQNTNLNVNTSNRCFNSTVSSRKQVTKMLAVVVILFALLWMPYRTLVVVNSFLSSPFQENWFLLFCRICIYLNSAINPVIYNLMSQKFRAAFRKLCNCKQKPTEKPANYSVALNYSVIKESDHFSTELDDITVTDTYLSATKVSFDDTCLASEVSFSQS
Chain of Cytochrome P450 1A2 (Homo sapiens) (P05177 whole entry, looked up): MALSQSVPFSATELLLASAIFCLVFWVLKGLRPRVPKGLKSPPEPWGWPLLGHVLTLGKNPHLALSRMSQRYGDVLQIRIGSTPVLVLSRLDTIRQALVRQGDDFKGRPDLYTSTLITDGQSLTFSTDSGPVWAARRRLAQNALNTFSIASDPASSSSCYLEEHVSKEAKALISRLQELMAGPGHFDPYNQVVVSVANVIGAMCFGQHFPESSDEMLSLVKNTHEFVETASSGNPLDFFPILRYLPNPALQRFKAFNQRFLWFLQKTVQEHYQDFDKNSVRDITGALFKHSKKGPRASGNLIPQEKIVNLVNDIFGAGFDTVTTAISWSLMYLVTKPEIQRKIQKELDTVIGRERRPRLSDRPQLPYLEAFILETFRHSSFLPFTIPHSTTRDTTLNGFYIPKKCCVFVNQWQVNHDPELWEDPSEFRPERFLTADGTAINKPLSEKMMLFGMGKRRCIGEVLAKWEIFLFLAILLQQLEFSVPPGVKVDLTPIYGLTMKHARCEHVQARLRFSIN
Chain of Cytochrome P450 2C19 (Homo sapiens) (P33261 whole entry, looked up): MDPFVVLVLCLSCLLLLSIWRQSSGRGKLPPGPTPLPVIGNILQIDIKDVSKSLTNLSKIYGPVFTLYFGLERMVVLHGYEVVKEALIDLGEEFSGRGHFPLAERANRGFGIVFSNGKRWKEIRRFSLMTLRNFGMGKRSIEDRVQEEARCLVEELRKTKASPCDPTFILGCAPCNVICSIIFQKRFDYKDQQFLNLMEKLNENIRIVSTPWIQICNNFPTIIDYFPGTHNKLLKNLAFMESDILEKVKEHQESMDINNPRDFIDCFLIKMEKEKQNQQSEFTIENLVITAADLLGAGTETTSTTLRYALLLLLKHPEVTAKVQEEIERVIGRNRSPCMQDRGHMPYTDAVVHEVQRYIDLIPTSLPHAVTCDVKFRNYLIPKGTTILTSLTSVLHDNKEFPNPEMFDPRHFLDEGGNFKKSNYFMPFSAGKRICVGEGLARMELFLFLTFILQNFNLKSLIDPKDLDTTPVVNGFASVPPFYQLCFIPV
Chain of Cytochrome P450 2D6 (Homo sapiens) (P10635 whole entry, looked up): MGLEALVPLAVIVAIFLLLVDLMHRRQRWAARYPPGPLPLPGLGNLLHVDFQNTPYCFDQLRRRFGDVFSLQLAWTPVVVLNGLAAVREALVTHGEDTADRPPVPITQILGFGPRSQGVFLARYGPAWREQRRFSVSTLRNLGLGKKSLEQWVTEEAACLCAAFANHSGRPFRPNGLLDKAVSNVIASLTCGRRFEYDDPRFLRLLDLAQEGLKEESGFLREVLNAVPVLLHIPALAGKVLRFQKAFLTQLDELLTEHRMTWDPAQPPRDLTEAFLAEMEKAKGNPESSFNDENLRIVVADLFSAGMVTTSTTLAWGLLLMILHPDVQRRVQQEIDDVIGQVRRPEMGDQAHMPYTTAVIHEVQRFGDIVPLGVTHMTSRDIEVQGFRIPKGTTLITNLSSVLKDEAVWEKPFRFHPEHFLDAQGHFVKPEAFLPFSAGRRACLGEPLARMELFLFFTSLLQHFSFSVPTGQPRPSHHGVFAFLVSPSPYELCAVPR
Chain of Voltage-gated inwardly rectifying potassium channel KCNH2 (Homo sapiens) (Q12809 whole entry, looked up): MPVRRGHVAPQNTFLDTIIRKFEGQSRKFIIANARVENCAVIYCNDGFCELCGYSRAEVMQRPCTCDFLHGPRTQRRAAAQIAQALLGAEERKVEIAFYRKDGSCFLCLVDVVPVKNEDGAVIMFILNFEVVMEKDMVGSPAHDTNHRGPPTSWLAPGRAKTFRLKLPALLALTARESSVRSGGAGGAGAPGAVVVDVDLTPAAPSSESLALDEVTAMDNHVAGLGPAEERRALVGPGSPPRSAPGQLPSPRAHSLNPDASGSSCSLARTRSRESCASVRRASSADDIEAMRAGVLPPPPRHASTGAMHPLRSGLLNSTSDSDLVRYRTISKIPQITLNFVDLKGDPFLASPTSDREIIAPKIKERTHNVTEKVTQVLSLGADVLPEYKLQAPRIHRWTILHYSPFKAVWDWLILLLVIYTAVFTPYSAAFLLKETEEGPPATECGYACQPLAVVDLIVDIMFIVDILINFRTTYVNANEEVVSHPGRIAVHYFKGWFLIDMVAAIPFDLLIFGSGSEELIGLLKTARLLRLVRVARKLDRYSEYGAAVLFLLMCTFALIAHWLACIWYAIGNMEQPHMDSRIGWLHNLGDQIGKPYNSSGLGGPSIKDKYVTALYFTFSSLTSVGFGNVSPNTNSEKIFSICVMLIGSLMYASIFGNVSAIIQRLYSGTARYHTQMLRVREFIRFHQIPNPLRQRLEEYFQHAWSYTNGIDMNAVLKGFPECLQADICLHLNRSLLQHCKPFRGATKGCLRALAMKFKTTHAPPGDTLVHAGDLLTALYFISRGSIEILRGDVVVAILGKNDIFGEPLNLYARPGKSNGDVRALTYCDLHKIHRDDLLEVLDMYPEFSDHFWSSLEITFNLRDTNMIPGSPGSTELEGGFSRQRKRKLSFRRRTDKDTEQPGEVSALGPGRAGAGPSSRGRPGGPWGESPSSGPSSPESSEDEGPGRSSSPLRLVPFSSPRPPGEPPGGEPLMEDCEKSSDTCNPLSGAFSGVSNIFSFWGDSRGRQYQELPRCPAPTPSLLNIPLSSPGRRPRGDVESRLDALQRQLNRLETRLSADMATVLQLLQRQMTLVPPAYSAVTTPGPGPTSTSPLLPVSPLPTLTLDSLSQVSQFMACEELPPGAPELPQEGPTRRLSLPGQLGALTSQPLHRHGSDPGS
Chain of Cytochrome P450 2C9 (Homo sapiens) (P11712 whole entry, looked up): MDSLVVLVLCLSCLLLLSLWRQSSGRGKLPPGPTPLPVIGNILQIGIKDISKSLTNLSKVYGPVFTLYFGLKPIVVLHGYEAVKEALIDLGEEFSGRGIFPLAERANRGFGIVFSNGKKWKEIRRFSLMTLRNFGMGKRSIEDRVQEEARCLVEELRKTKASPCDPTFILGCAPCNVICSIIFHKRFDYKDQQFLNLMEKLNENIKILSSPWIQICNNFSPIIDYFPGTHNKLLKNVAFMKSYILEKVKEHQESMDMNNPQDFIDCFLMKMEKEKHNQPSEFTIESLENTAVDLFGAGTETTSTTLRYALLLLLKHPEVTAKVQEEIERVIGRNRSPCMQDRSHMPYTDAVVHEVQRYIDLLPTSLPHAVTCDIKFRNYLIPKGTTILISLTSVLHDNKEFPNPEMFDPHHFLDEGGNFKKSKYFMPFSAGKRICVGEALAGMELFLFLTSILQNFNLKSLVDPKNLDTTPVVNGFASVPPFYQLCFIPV

In the case of `[Cl][Nd]([Cl])[Cl]`, the outcome in assay [1] and in [5] was inactive. Further, the Potency result in assay [2], in [3], in assay [4], in assay [6], in assay [7] and in assay [8] was “inactive” each time. Besides, the Potency result in assay [9], in [10] and in [11] was “inactive” throughout.

As to `Cc1oc(=O)oc1COC(=O)[C@@H]1N2C(=O)[C@@H](NC(=O)[C@H](N)c3ccccc3)[C@H]2SC1(C)C`, the call in [1] and in [5] was inactive. For the same compound, the Potency entry in assay [2], in assay [3], in [4], in assay [6], in [7] and in assay [8] was “inactive” throughout. The Potency entry in assay [9], in assay [10] and in assay [11] was “inactive” in each case.

`CCCCCCOC(=O)CCCCC`: the compound was classed as inactive in [1] and in assay [5]. Moreover, the Potency result in [2], in assay [3], in assay [4], in assay [6], in [7] and in assay [8] was “inactive” each time. The Potency result in assay [9], in assay [12] and in assay [13] was “inactive” throughout.

In the case of `CC(C)(C)CCCCCCOC(=O)c1ccccc1C(=O)OCCCCCCC(C)(C)C`, the compound was called inactive in assay [1] and in assay [5]. The Potency result in assay [2], in assay [3], in assay [4], in assay [6], in assay [8] and in [12] was “inactive” throughout. In addition, the Potency entry in assay [10] and in assay [11] was “inactive” in each case. In addition, the Potency in assay [7] is 61.2 µM (active).

On to `SCCc1cnccn1`, for which the compound was called inactive in assay [1] and in [5]. The Potency result in assay [2], in assay [3], in assay [4], in assay [6], in assay [7] and in assay [8] was “inactive” throughout. Further, the Potency entry in [11] and in [13] was “inactive” throughout. Moreover, the Potency in assay [9] was 31.7 µM (active); in [10], 35.6 µM (active).

`CCCCCCC(O)CCOC(C)=O` (stereo unspecified): the result in [1] and in [5] was inactive. Further, the Potency result in assay [2], in [3], in assay [4], in assay [6], in assay [7] and in assay [8] was “inactive” in each case. For the same compound, the Potency entry in [11] and in assay [13] was “inactive” in each case. The Potency in assay [9] was 167 µM (active).

For the compound `CC1=CC[C@@H]2C[C@H]1C2(C)C`, the activation in assay [1] was -0.516% [at 11.8 µM]. Further, the activity change, negative = cytotoxicity is 1.01% [at 19 µM] in assay [2] and -0.185% [at 19 µM] in [6]. In assay [3], the caspase activation was -0.809% [at 19 µM]. Moreover, in [5], the caspase-3/7 activation was 0.0875% [at 19 µM]. For the same compound, the activity change, negative = inhibition in assay [8] is -8.83% [at 23.6 µM]; in assay [9], -6.89% [at 23.6 µM]; in assay [10], -16.3% [at 23.6 µM]. In addition, the Potency in [13] was 3.98 µM (active).

As for `O=NN(CCCl)C(=O)NCCCl`, the result in assay [1] and in [5] was inactive. For the same compound, the Potency entry in [2], in assay [3], in assay [6] and in [11] was “inactive” in each case.

As for `O=C(Oc1ccccc1)c1ccc2ccccc2c1O`, the compound was called inactive in assay [1] and in [5]. For the same compound, the Potency result in assay [2], in assay [3], in assay [6] and in assay [13] was “inactive” in each case. The Potency was 61.1 µM (active) in [7], 79.6 µM (active) in assay [9], 12.6 µM (active) in assay [12] and 5.64 µM (active) in assay [10].

With `Nc1ccc(N=Nc2ccc(N)cc2)cc1`, the outcome in assay [1] and in assay [5] was inactive. Besides, the Potency in [2] was 21.7 µM (active); in assay [6] it was 27.3 µM (active); in assay [10], 10 µM (active); in [13], 5.02 µM (active). The Potency entry in assay [3], in assay [7], in assay [8] and in assay [11] was “inactive” throughout.

On to `COc1cc(C(C)=O)ccc1OCCCN1CCC(c2noc3cc(F)ccc23)CC1`, for which the call in assay [1] and in assay [5] was inactive. For the same compound, the Potency result in [2], in [3], in assay [9] and in [10] was “inactive” in each case. Besides, the Potency is 11 µM (active) in assay [8] and 1.07 µM (active) in assay [11].

Consider `CCN(CC)CCNC(=O)c1cc(Cl)c(N)cc1OC`, for which the outcome in assay [1] and in assay [5] was inactive. The Potency entry in assay [2], in assay [3], in assay [6], in assay [7], in [9] and in [12] was “inactive” each time. For the same compound, the Potency entry in [10], in [11] and in assay [13] was “inactive” throughout. In assay [8], the Potency is 7.76 µM (active).

Turning to `CCCCCC`, the call in [1] and in assay [5] was inactive. Besides, the Potency result in assay [2], in assay [3], in assay [6] and in [11] was “inactive” in each case.

In the case of `CCCCCCCCCCCCCOC(=O)CCSCCC(=O)OCCCCCCCCCCCCC`, the activation in assay [1] is 0.934% [at 11.8 µM]; in assay [7], 3.58% [at 19 µM]. The activity change, negative = cytotoxicity in [2] is -0.253% [at 19 µM]; in assay [6], 6.29% [at 19 µM]. The caspase activation in assay [3] is 0.0624% [at 19 µM]. The caspase-3/7 activation in assay [5] was 0.789% [at 19 µM]. Moreover, the activity change, negative = inhibition was -6.54% [at 23.6 µM] in [8] and -9.44% [at 15.8 µM] in [11]. In [9], the Potency is 10.6 µM (active).

In the case of `COc1cc(S(=O)(=O)Nc2ccccc2)c(OC)cc1N`, the compound was classed as inactive in [1] and in assay [5]. Besides, the Potency entry in assay [2], in assay [3] and in assay [6] was “inactive” in each case. Moreover, the Potency in [7] was 27.3 µM (active); in assay [9] it was 15.9 µM (active); in assay [12], 35.6 µM (active); in assay [10], 39.9 µM (active); in [13], 3.56 µM (active).

Consider `CCC(=O)OCc1ccc(OC)cc1`, for which the call in assay [1] and in assay [5] was inactive. The Potency result in assay [2], in assay [3], in assay [7], in assay [8], in assay [11] and in [13] was “inactive” each time. The Potency in assay [9] was 64.9 µM (active); in assay [10] it was 57.8 µM (active).

Turning to `NC(=O)CCCCC(N)=O`, the compound was called inactive in [1] and in assay [5]. In addition, the Potency entry in assay [2], in [3], in [6], in [7], in assay [8] and in assay [9] was “inactive” in each case. In addition, the Potency entry in [12], in [10], in assay [11] and in assay [13] was “inactive” throughout.

`O=C(c1ccccc1)c1ccc(O)cc1`: the result in assay [1] and in assay [5] was inactive. In addition, the Potency result in [2], in [3], in assay [6], in assay [12], in assay [11] and in [13] was “inactive” in each case. Besides, the Potency in assay [7] is 61.8 µM (active); in assay [8], 40.4 µM (active); in assay [9], 40.4 µM (active); in [10], 32.1 µM (active).

The record behind these values is PubChem BioAssay (Tox21).
